# Source: article PMC8384837, “Expanding the binding specificity for RNA recognition by a PUF domain”
# Numbering of substitutions follows the chain as printed.
# What was measured:
# Test in all cases: yeast three-hybrid, YBZ-1, SC-Leu-His + 0.5 mM 3-AT, 4 days
# Conditions in all cases: tags: N-Gal4 AD-HA kept; label: inside an RPR1-promoter hybrid RNA with tandem MS2 sites; ssRNA
# PUM1 PUF domain R6-KWQ = molecular target: T1, PUM1 PUF domain R6-KWQ (Homo sapiens, UniProt Q14671 828-1176, N1043K;Y1044W)
# T1 sequence: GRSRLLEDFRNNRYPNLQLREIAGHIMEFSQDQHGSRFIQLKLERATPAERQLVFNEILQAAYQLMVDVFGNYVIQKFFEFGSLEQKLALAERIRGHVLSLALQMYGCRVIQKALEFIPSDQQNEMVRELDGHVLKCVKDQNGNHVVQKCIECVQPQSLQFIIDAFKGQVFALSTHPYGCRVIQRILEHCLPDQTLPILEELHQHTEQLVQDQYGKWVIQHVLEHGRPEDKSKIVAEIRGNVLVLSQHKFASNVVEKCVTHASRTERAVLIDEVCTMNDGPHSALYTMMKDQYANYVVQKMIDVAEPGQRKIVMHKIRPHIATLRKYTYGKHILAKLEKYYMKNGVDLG
# How it was run: (§1)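 Pumilio-1 PUF domain libraries, randomized at the three base-contacting residues of each repeat, were co-expressed with matching RNA elements from a centromeric plasmid in strain YBZ-1, which carries a LexA–MS2 coat fusion and a HIS3 reporter. Transformants grew for four days on SC-Leu (input) or on SC-Leu-His + 0.5 mM 3-AT (selection), and the repeat regions were PCR-amplified and Illumina-sequenced. The interaction score is the log change in variant frequency from input to selection. That logarithm is base 2, with a pseudocount of 1 where a variant was absent.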
# PUM1 PUF domain R4-WSC = PUM1 PUF domain R4-WSC (Homo sapiens, UniProt Q14671 828-1176, N971W;H972S;Q975C)
# How it was run: as §1
# PUM1 PUF domain R4-EHL = PUM1 PUF domain R4-EHL (Homo sapiens, UniProt Q14671 828-1176, N971E;Q975L)
# How it was run: as §1
# PUM1 PUF domain R3-TRR = PUM1 PUF domain R3-TRR (Homo sapiens, UniProt Q14671 828-1176, C935T;Q939R)
# How it was run: as §1
# PUM1 PUF domain R3-SHA = PUM1 PUF domain R3-SHA (Homo sapiens, UniProt Q14671 828-1176, C935S;R936H;Q939A)
# How it was run: as §1
# PUM1 PUF domain R6-LWC = molecular target: T2, PUM1 PUF domain R6-LWC (Homo sapiens, UniProt Q14671 828-1176, N1043L;Y1044W;Q1047C)
# T2 sequence: T1 sequence with K216L, Q220C
# How it was run: as §1
# PUM1 PUF domain R3-TFW = PUM1 PUF domain R3-TFW (Homo sapiens, UniProt Q14671 828-1176, C935T;R936F;Q939W)
# How it was run: as §1
# PUM1 PUF domain R6-GFC = molecular target: T3, PUM1 PUF domain R6-GFC (Homo sapiens, UniProt Q14671 828-1176, N1043G;Y1044F;Q1047C)
# T3 sequence: T1 sequence with K216G, W217F, Q220C
# How it was run: as §1
# PUM1 PUF domain R7-LTL = PUM1 PUF domain R7-LTL (Homo sapiens, UniProt Q14671 828-1176, S1079L;N1080T;E1083L)
# How it was run: as §1
# PUM1 PUF domain R4-DYA = PUM1 PUF domain R4-DYA (Homo sapiens, UniProt Q14671 828-1176, N971D;H972Y;Q975A)
# How it was run: as §1
sequence,measurement,setting,value
GGCUAGAACUAGUGGAUCCCCCGGCGCCCGGCGGCUCGAGCCCGGGUAAGUGAAAAUAGUCUGCAUGCCGCCGGGCGCCAUGCCUGCAGGUCGACUCUAGAAAACAUG,binding signal,PUM1 PUF domain R6-KWQ,2.19 log2 enrichment (interaction score)
GGCUAGAACUAGUGGAUCCCCCGGCGCCCGGCGGCUCGAGCCCGGGUAAGUGUACAUAGUCUGCAUGCCGCCGGGCGCCAUGCCUGCAGGUCGACUCUAGAAAACAUG,binding signal,PUM1 PUF domain R4-WSC,2.22 log2 enrichment (interaction score)
same,binding signal,PUM1 PUF domain R4-EHL,1.89 log2 enrichment (interaction score)
GGCUAGAACUAGUGGAUCCCCCGGCGCCCGGCGGCUCGAGCCCGGGUAAGUGCAAAUAGUCUGCAUGCCGCCGGGCGCCAUGCCUGCAGGUCGACUCUAGAAAACAUG,binding signal,PUM1 PUF domain R6-KWQ,5.25 log2 enrichment (interaction score)
GGCUAGAACUAGUGGAUCCCCCGGCGCCCGGCGGCUCGAGCCCGGGUAAGUGUAAAUAGUCUGCAUGCCGCCGGGCGCCAUGCCUGCAGGUCGACUCUAGAAAACAUG,binding signal,PUM1 PUF domain R3-TRR,1.03 log2 enrichment (interaction score)
same,binding signal,PUM1 PUF domain R3-SHA,4.29 log2 enrichment (interaction score)
same,binding signal,PUM1 PUF domain R4-WSC,2.87 log2 enrichment (interaction score)
same,binding signal,PUM1 PUF domain R4-EHL,3.16 log2 enrichment (interaction score)
same,binding signal,PUM1 PUF domain R6-KWQ,2.54 log2 enrichment (interaction score)
same,binding signal,PUM1 PUF domain R6-LWC,5.46 log2 enrichment (interaction score)
same,binding signal,PUM1 PUF domain R3-TFW,4.12 log2 enrichment (interaction score)
same,binding signal,PUM1 PUF domain R6-GFC,2.74 log2 enrichment (interaction score)
GGCUAGAACUAGUGGAUCCCCCGGCGCCCGGCGGCUCGAGCCCGGGUAAGUGUAAUUAGUCUGCAUGCCGCCGGGCGCCAUGCCUGCAGGUCGACUCUAGAAAACAUG,binding signal,PUM1 PUF domain R3-TRR,3.68 log2 enrichment (interaction score)
GGCUAGAACUAGUGGAUCCCCCGGCGCCCGGCGGCUCGAGCCCGGGUAAGUGUAACUAGUCUGCAUGCCGCCGGGCGCCAUGCCUGCAGGUCGACUCUAGAAAACAUG,binding signal,PUM1 PUF domain R3-TRR,5.18 log2 enrichment (interaction score)
GGCUAGAACUAGUGGAUCCCCCGGCGCCCGGCGGCUCGAGCCCGGGUAAGUGUAAGUAGUCUGCAUGCCGCCGGGCGCCAUGCCUGCAGGUCGACUCUAGAAAACAUG,binding signal,PUM1 PUF domain R3-TRR,1.75 log2 enrichment (interaction score)
GGCUAGAACUAGUGGAUCCCCCGGCGCCCGGCGGCUCGAGCCCGGGUAAGUUUAAAUAGUCUGCAUGCCGCCGGGCGCCAUGCCUGCAGGUCGACUCUAGAAAACAUG,binding signal,PUM1 PUF domain R7-LTL,4.96 log2 enrichment (interaction score)
GGCUAGAACUAGUGGAUCCCCCGGCGCCCGGCGGCUCGAGCCCGGGUAAGUGUAUAUAGUCUGCAUGCCGCCGGGCGCCAUGCCUGCAGGUCGACUCUAGAAAACAUG,binding signal,PUM1 PUF domain R4-DYA,7.28 log2 enrichment (interaction score)
same,binding signal,PUM1 PUF domain R4-WSC,4.12 log2 enrichment (interaction score)
